The text below walks through data of PubChem BioAssay (NCI).

Compounds without any hit were thinned out: in the full panel of roughly 83,000, 20% have a hit.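 Values shown are percent growth following 48 h exposure of cells in 96-well plates to a single concentration of compound; below 10 was considered active.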 Unmarked numbers belong to inactive results. Calls of active or inactive are those of the source.

Among the test systems are T-47D breast; BT-549 breast; MDA-MB-435 melanoma; SW-620 colon; MCF7 breast; HCT-116 colon; HCC-2998 colon; KM12 colon.
Assay in all cases: NCI-60 one-dose screen, 48 h (100 = growth as untreated, 0 = no growth, -100 = all killed)
What all share (settings): 10 µM

`COc1cc2cc(Oc3ccc(NC(=O)Nc4ccc(Cl)c(C(F)(F)F)c4)cc3)c(C)nc2cc1OC`: the growth was 21.4% in the test on T-47D breast; -38.7% (active) in the test with BT-549 breast; -25.7% (active) in the test on MDA-MB-435 melanoma; 7.51% (active) in the test on SW-620 colon; 2.59% (active) with MCF7 breast; -87.3% (active) in the test with HCT-116 colon. Further, the growth in the test on HCC-2998 colon was -13.1% (active); in the test with KM12 colon it was -16.4% (active).

In the case of `CCOC(=O)CC(S(=O)(=O)c1ccccc1)S(=O)(=O)c1ccccc1`, the growth with T-47D breast was 88.1%; in the test with BT-549 breast, 110%; with MDA-MB-435 melanoma, 107%; with SW-620 colon it was 8.23% (active); with MCF7 breast, 101%; with HCT-116 colon, 102%. Moreover, the growth was 109% in the test on HCC-2998 colon and 97.1% in the test with KM12 colon.

On to `Cc1cc(CSc2ccccc2C(=O)N2CC=C(c3ccccc3)CC2)on1`, for which the growth with T-47D breast was 75.5%; in the test on BT-549 breast it was 101%; in the test on MDA-MB-435 melanoma, 98%; with SW-620 colon it was 97.6%; in the test on MCF7 breast, 94.9%; in the test on HCT-116 colon, 93.1%. In addition, the growth was 93.3% with HCC-2998 colon and 97.2% in the test on KM12 colon.

As to `Cc1cc(CC(C)CC(C)(C)C)n(O)c(=O)c1` (stereo not given) (tested in a mixture with another compound), the growth was 28.1% with T-47D breast; 29.4% with BT-549 breast; 22.2% in the test on MDA-MB-435 melanoma; 34.4% in the test on SW-620 colon; 17.5% with MCF7 breast; 22.9% with HCT-116 colon. Besides, the growth in the test on HCC-2998 colon is 57.5%; in the test on KM12 colon it was 27.4%.

On to `CC(C)C[C@H](NC(=O)Cn1cccc(CNC(=O)c2ccccc2)c1=O)B(O)O`, for which the growth in the test on T-47D breast is -18.5% (active); in the test on BT-549 breast, 24.1%; in the test on MDA-MB-435 melanoma, -54.5% (active); in the test with SW-620 colon it was 6.53% (active); in the test on MCF7 breast, 30.2%; in the test on HCT-116 colon, 2.43% (active). The results for the growth in the test with HCC-2998 colon and in the test on KM12 colon were -34.8% (active) and -12.5% (active), respectively.

Turning to `c1ccc(CSc2ncccc2-c2nnc(SCCN3CCOCC3)o2)cc1`, the growth in the test with T-47D breast is 101%; in the test on BT-549 breast, 112%; in the test on MDA-MB-435 melanoma, 114%; in the test with SW-620 colon, 107%; in the test on MCF7 breast, 94.9%; with HCT-116 colon it was 108%. In addition, the growth with HCC-2998 colon was 116%; in the test on KM12 colon it was 107%.

As for `CC(=O)N[C@H](C(=O)N[C@@H](CCCNC(=N)N)C(=O)N[C@@H](CCCCN)C(=O)N[C@@H](CCCNC(=N)N)C(=O)NC(C(=O)N[C@@H](CC(C)C)C(=O)N[C@@H](CCCNC(=N)N)C(=O)N[C@@]1(C)CCC/C=C\CCC[C@@](C)(C(=O)N[C@@H](CCCNC(=N)N)C(=O)N[C@@H](CCC(=O)O)C(=O)N[C@@H](CC(C)C)C(=O)N[C@H](C(=O)N[C@@H](CCC(=O)O)C(N)=O)C(C)C)NC(=O)[C@H](CCC(N)=O)NC(=O)[C@H](CC(C)C)NC(=O)[C@H](CC(C)C)NC1=O)[C@@H](C)O)C(C)C` (stereo not given in full), the growth with T-47D breast is -53.4% (active); in the test with BT-549 breast it was -79.7% (active); with MDA-MB-435 melanoma, -12.1% (active); with SW-620 colon, 22.4%; with MCF7 breast it was -79.8% (active); in the test with HCT-116 colon, 18.9%. Besides, the figures for the growth in the test with HCC-2998 colon and in the test on KM12 colon were 51.3% and -40.8% (active), respectively.

In the case of `CCc1c2c(nc3ccc(OC(=O)N4CCC(N5CCCCC5)CC4)cc13)-c1cc3c(c(=O)n1C2)COC(=O)[C@]3(O)CC`, the growth with T-47D breast is 25.1%; in the test with BT-549 breast it was 22.1%; with MDA-MB-435 melanoma, 34.2%; in the test with SW-620 colon, 41.4%; with MCF7 breast, 3.64% (active); in the test on HCT-116 colon, 22%. The growth in the test on HCC-2998 colon is 28.2%; in the test on KM12 colon, 53.1%.

`Clc1ccc(C2=NN=C3C(Cc4ccccc4)=Nc4ccccc4N3C2)cc1`: the growth in the test on T-47D breast is 95%; with BT-549 breast, 88.8%; with MDA-MB-435 melanoma, 73%; with SW-620 colon, 91.8%; in the test on MCF7 breast, 88.7%; in the test with HCT-116 colon it was 53.1%. In addition, the growth in the test with HCC-2998 colon was 68.5%; in the test with KM12 colon it was 63.6%.

Regarding `NC1=NC(c2ccc(Cl)cc2)C2=C(N1)/C(=C/c1ccc(Cl)cc1)CCC2` (stereo not given), the growth is 102% with T-47D breast; 79% in the test with BT-549 breast; -0.458% (active) with MDA-MB-435 melanoma; 18.9% in the test on SW-620 colon; 33.2% with MCF7 breast; -72.1% (active) with HCT-116 colon. In addition, the growth with HCC-2998 colon was -31.1% (active); with KM12 colon, 2.3% (active).

For `N#CC1=C(N)Oc2cc(N)ccc2C1c1cccnc1` (stereo not given), the growth in the test on T-47D breast was 94.2%; in the test with BT-549 breast it was 88.4%; in the test on MDA-MB-435 melanoma, 71.8%; with SW-620 colon it was 90.1%; in the test with MCF7 breast, 89.4%; in the test on HCT-116 colon, 88.3%. Further, the growth in the test on HCC-2998 colon is 82.4%; in the test on KM12 colon it was 89.7%.

For `O=C1/C(=C/c2ccc([N+](=O)[O-])s2)Oc2cc(Cl)ccc21`, the growth in the test with T-47D breast is 11.2%; with BT-549 breast, -55% (active); in the test with MDA-MB-435 melanoma, -25.7% (active); in the test with SW-620 colon it was -40.9% (active); in the test on MCF7 breast it was 4.42% (active); in the test on HCT-116 colon, -17.8% (active). Further, the growth with HCC-2998 colon was 2.91% (active); with KM12 colon, -28.4% (active).

For `CC(C)N(CCOc1ccc(-c2nc3sccn3c2-c2ccnc(S(C)(=O)=O)n2)cc1)C(C)C`, the growth with T-47D breast was 105%; with BT-549 breast, 90.8%; in the test on MDA-MB-435 melanoma, 92.6%; in the test on SW-620 colon, 78.2%; in the test on MCF7 breast it was 82.5%; in the test with HCT-116 colon, 61.5%. Also, the growth was 88% in the test with HCC-2998 colon and 90.4% in the test with KM12 colon.

As for `CC(C)(C)c1ccc(S(=O)(=O)Oc2ccc(NC(=O)C3CCCCC3)cc2)cc1`, the growth was 0.897% (active) with T-47D breast; 51.8% in the test with BT-549 breast; 59.6% with MDA-MB-435 melanoma; 51.9% in the test with SW-620 colon; 19.8% in the test on MCF7 breast; 30.8% with HCT-116 colon. Further, the figures for the growth in the test with HCC-2998 colon and with KM12 colon were 51.8% and 31.7%, respectively.

Regarding `Cc1ccccc1N1C(=O)c2cc(S(N)(=O)=O)c(Cl)cc2NC1C` (stereo not given), the growth with T-47D breast was 104%; in the test on BT-549 breast it was 96.6%; with MDA-MB-435 melanoma, 112%; with SW-620 colon, 108%; with MCF7 breast it was 94.2%; in the test on HCT-116 colon, 102%. In addition, the growth in the test with HCC-2998 colon is 107%; in the test with KM12 colon, 108%.
